{"source": "PubChem BioAssay", "note": "Values joined by “and” are separate entries in the source; they are usually repeats but may differ in a detail not shown here. Identical values can stand only once. Active and inactive are the calls of the source. How the calls were made is not given here."}
{"experiment": "C. elegans survival during P. aeruginosa infection – whole organism (AID 651566);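 further: tested at 14 µM; sign flipped so higher z means a lower ratio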", "conditions": "C. elegans killed by P. aeruginosa, survival ratio"}
{"compound": "Cc1cc(-c2ccco2)cc(C)c1/C=C/c1cncc(-c2nn[nH]n2)c1", "z-score": "0.545 (inactive)"}
{"compound": "Cc1ccc(Nc2ccnc(Nc3cccc(C(N)=O)c3)n2)cc1O", "z-score": "-0.32 (inactive)"}
{"compound": "Clc1ccc(CNc2nccc(-c3cnn4ncccc34)n2)cc1", "z-score": "0.125 (inactive)"}
{"compound": "CCn1c(-c2nonc2N)nc2c(C#CC(C)(C)O)ncc(OC3CCNCC3)c21", "z-score": "0.17 (inactive)"}
{"compound": "O/N=C1/CCc2cc(-c3nc(C4CCNCC4)[nH]c3-c3ccncc3)ccc21", "z-score": "0.24 (inactive)"}
{"compound": "COc1cccc(-n2ncc3c(N/N=C/c4cccc(F)c4)ncnc32)c1", "z-score": "-0.05 (inactive)"}
{"compound": "CCCN1CCC(Oc2cc(Nc3nc(Nc4cccc(F)c4C(N)=O)c4cc[nH]c4n3)c(OC)cc2Cl)CC1", "z-score": "0.48 (inactive)"}
{"compound": "CCOc1nccc2c1nc(-c1nonc1N)n2CC", "z-score": "0.225 (inactive)"}
{"compound": "CCn1c(-c2nonc2N)nc2ccc(F)cc21", "z-score": "-0.725 (inactive)"}
{"compound": "COc1cc(/C=N/Nc2ncnc3c2cnn3Cc2ccccc2)ccc1O", "z-score": "-0.52 (inactive)"}
{"compound": "NS(=O)(=O)c1ccc(N=Cc2c(O)[nH]c3ccc4ncsc4c23)cc1", "z-score": "0.515 (inactive) and 0.145 (inactive)"}
{"compound": "COc1cc2c(cc1Nc1nc(Nc3ccsc3C(N)=O)c3cc[nH]c3n1)N(C(=O)CN(C)C)CCC2(C)C", "z-score": "0.455 (inactive)"}
{"compound": "c1cnn2ncc(-c3ccnc(NCCCN4CCOCC4)n3)c2c1", "z-score": "0.63 (inactive)"}
{"compound": "Nc1nc(-c2ccccn2)c(-c2ccc3ncccc3n2)s1", "z-score": "0.265 (inactive)"}
{"compound": "COc1cc(C)c(NC(=O)CN(C)C)cc1Nc1nc(Nc2cccc(F)c2C(N)=O)c2cc[nH]c2n1", "z-score": "-0.165 (inactive)"}
{"compound": "CN(c1ccc(NC(=O)Nc2c(Cl)cccc2Cl)cc1)c1ccnc(Nc2cccc(CS(C)(=O)=O)c2)n1", "z-score": "0.545 (inactive)"}
{"compound": "COC(=O)Nc1nc2ccc(Oc3ccc(NC(=O)Nc4cc(C(F)(F)F)ccc4F)cc3)cc2s1", "z-score": "-0.21 (inactive)"}
{"compound": "Fc1ccc(-c2cc(C3CNNC3c3ccccn3)ccn2)cc1", "note": "(stereo not drawn)", "z-score": "0 (inactive)"}
{"compound": "COC(=O)Nc1nc2ccc(Oc3ccc(NC(=O)Nc4cccc(Br)c4)cc3)cc2[nH]1", "z-score": "-0.435 (inactive)"}
{"compound": "CCC(=O)Nc1ccc(C)c(-c2ccc(C(=O)NCC3CC3)cc2)c1", "z-score": "0.67 (inactive)"}
{"compound": "Cc1nc(-c2ccccc2)n2nc(NCCCN3CCOCC3)ncc12", "z-score": "-0.095 (inactive)"}
{"compound": "COc1cccc(-n2nc(C)c3c(N/N=C(\\C)c4ccncc4)ncnc32)c1", "z-score": "0.74 (inactive)"}
{"compound": "N#Cc1ccc(Oc2nccc(-c3c(-c4ccc(F)cc4)ncn3C3CCNCC3)n2)cc1", "z-score": "0.255 (inactive)"}
{"compound": "CCN1CCC(CC(=O)Nc2n[nH]c3nc(-c4cccs4)c(Br)cc23)CC1", "z-score": "0.735 (inactive)"}
{"compound": "FC(F)(F)CNc1nccc(-c2cnn3ncccc23)n1", "z-score": "-1.18 (inactive)"}
{"compound": "CCCN(CCS(C)(=O)=O)Cc1ccc(-c2ccc3ncnc(Nc4ccc(OCc5cccc(F)c5)c(Cl)c4)c3c2)o1", "z-score": "1.21 (inactive)"}
{"compound": "COc1cc(C)c(N(C)C(=O)CN(C)C)cc1Nc1nc(Nc2cccc(F)c2C(N)=O)c2cc[nH]c2n1", "z-score": "0.1 (inactive)"}
{"compound": "Nc1nccc(C#Cc2cncnc2Nc2ccc(OCc3cccc(F)c3)c(Cl)c2)n1", "z-score": "0.82 (inactive)"}
{"compound": "CN1CCC(n2cnc(-c3ccc(F)cc3)c2-c2ccnc(N)n2)CC1", "z-score": "0.34 (inactive)"}
{"compound": "COc1ccc(-c2nn3ncccc3c2-c2ccnc(Nc3ccc(Cl)c(C(F)(F)F)c3)n2)cc1", "z-score": "-1.15 (inactive)"}
{"compound": "COc1ccc(-c2coc3ncnc(N)c23)cc1", "z-score": "0.065 (inactive)"}
{"compound": "O=C(Nc1n[nH]c2cc(-c3ccc(F)cc3)ccc12)C1CC1", "z-score": "0.27 (inactive)"}
{"compound": "Fc1ccc(-c2nn3ncccc3c2-c2ccnc(Nc3ccc4c(c3)OCCO4)n2)cc1", "z-score": "-0.41 (inactive)"}
{"compound": "CCn1c(-c2nonc2N)nc2c(C#CC(C)(C)O)nc(OCCNC)cc21", "z-score": "1.3 (inactive)"}
{"compound": "CCn1c(-c2nonc2N)nc2c(C#CCN)ncc(OCCCN)c21", "z-score": "-0.71 (inactive)"}
{"compound": "Cc1ccc(C(=O)NC2CC2)cc1-c1ccc2[nH]ncc2c1", "z-score": "0.325 (inactive)"}
{"compound": "COc1cc(N2CCN(C(C)C)CC2)ccc1Nc1nc(Nc2cccc(F)c2C(=O)O)c2cc[nH]c2n1", "z-score": "1.24 (inactive)"}
{"compound": "COc1ccccc1Nc1ncc(-c2ccccc2)o1", "z-score": "-1.29 (inactive)"}
{"compound": "COC(=O)Nc1nc2ccc(S(=O)(=O)c3ccc(NC(=O)Nc4cc(C(F)(F)F)ccc4F)cc3)cc2[nH]1", "z-score": "-0.105 (inactive)"}
{"experiment": "pro-inflammatory signaling induction in mouse macrophages – cell-based, murine, luminescence (AID 652131); further: test concentration not given here", "conditions": "murine macrophage pro-inflammatory reporter, hits give high values"}
{"compound": "Cc1cc(-c2ccco2)cc(C)c1/C=C/c1cncc(-c2nn[nH]n2)c1", "z-score": "4.88 (inactive)"}
{"compound": "Cc1ccc(Nc2ccnc(Nc3cccc(C(N)=O)c3)n2)cc1O", "z-score": "-1.32 (inactive)"}
{"compound": "Clc1ccc(CNc2nccc(-c3cnn4ncccc34)n2)cc1", "z-score": "-1.14 (inactive)"}
{"compound": "CCn1c(-c2nonc2N)nc2c(C#CC(C)(C)O)ncc(OC3CCNCC3)c21", "z-score": "3.47 (inactive)"}
{"compound": "O/N=C1/CCc2cc(-c3nc(C4CCNCC4)[nH]c3-c3ccncc3)ccc21", "z-score": "3.12 (inactive)"}
{"compound": "COc1cccc(-n2ncc3c(N/N=C/c4cccc(F)c4)ncnc32)c1", "z-score": "-0.183 (inactive)"}
{"compound": "CCCN1CCC(Oc2cc(Nc3nc(Nc4cccc(F)c4C(N)=O)c4cc[nH]c4n3)c(OC)cc2Cl)CC1", "z-score": "-0.663 (inactive)"}
{"compound": "CCOc1nccc2c1nc(-c1nonc1N)n2CC", "z-score": "0.153 (inactive)"}
{"compound": "CCn1c(-c2nonc2N)nc2ccc(F)cc21", "z-score": "-0.544 (inactive)"}
{"compound": "COc1cc(/C=N/Nc2ncnc3c2cnn3Cc2ccccc2)ccc1O", "z-score": "1.23 (inactive)"}
{"compound": "NS(=O)(=O)c1ccc(N=Cc2c(O)[nH]c3ccc4ncsc4c23)cc1", "z-score": "-1.62 (inactive) and -1.7 (inactive)"}
{"compound": "COc1cc2c(cc1Nc1nc(Nc3ccsc3C(N)=O)c3cc[nH]c3n1)N(C(=O)CN(C)C)CCC2(C)C", "z-score": "2.78 (inactive)"}
{"compound": "c1cnn2ncc(-c3ccnc(NCCCN4CCOCC4)n3)c2c1", "z-score": "-1.59 (inactive)"}
{"compound": "Nc1nc(-c2ccccn2)c(-c2ccc3ncccc3n2)s1", "z-score": "4.39 (inactive)"}
{"compound": "COc1cc(C)c(NC(=O)CN(C)C)cc1Nc1nc(Nc2cccc(F)c2C(N)=O)c2cc[nH]c2n1", "z-score": "5.12 (inactive)"}
{"compound": "CN(c1ccc(NC(=O)Nc2c(Cl)cccc2Cl)cc1)c1ccnc(Nc2cccc(CS(C)(=O)=O)c2)n1", "z-score": "5.36 (inactive)"}
{"compound": "COC(=O)Nc1nc2ccc(Oc3ccc(NC(=O)Nc4cc(C(F)(F)F)ccc4F)cc3)cc2s1", "z-score": "-0.073 (inactive)"}
{"compound": "Fc1ccc(-c2cc(C3CNNC3c3ccccn3)ccn2)cc1", "note": "(stereo not drawn)", "z-score": "-0.015 (inactive)"}
{"compound": "COC(=O)Nc1nc2ccc(Oc3ccc(NC(=O)Nc4cccc(Br)c4)cc3)cc2[nH]1", "z-score": "0.412 (inactive)"}
{"compound": "CCC(=O)Nc1ccc(C)c(-c2ccc(C(=O)NCC3CC3)cc2)c1", "z-score": "1.18 (inactive)"}
{"compound": "Cc1nc(-c2ccccc2)n2nc(NCCCN3CCOCC3)ncc12", "z-score": "-1.16 (inactive)"}
{"compound": "COc1cccc(-n2nc(C)c3c(N/N=C(\\C)c4ccncc4)ncnc32)c1", "z-score": "-0.201 (inactive)"}
{"compound": "N#Cc1ccc(Oc2nccc(-c3c(-c4ccc(F)cc4)ncn3C3CCNCC3)n2)cc1", "z-score": "-0.275 (inactive)"}
{"compound": "CCN1CCC(CC(=O)Nc2n[nH]c3nc(-c4cccs4)c(Br)cc23)CC1", "z-score": "-0.532 (inactive)"}
{"compound": "FC(F)(F)CNc1nccc(-c2cnn3ncccc23)n1", "z-score": "-1.22 (inactive)"}
{"compound": "CCCN(CCS(C)(=O)=O)Cc1ccc(-c2ccc3ncnc(Nc4ccc(OCc5cccc(F)c5)c(Cl)c4)c3c2)o1", "z-score": "1.79 (inactive)"}
{"compound": "COc1cc(C)c(N(C)C(=O)CN(C)C)cc1Nc1nc(Nc2cccc(F)c2C(N)=O)c2cc[nH]c2n1", "z-score": "0.717 (inactive)"}
{"compound": "Nc1nccc(C#Cc2cncnc2Nc2ccc(OCc3cccc(F)c3)c(Cl)c2)n1", "z-score": "-1.19 (inactive)"}
{"compound": "CN1CCC(n2cnc(-c3ccc(F)cc3)c2-c2ccnc(N)n2)CC1", "z-score": "3.77 (inactive)"}
{"compound": "COc1ccc(-c2nn3ncccc3c2-c2ccnc(Nc3ccc(Cl)c(C(F)(F)F)c3)n2)cc1", "z-score": "-0.74 (inactive)"}
{"compound": "COc1ccc(-c2coc3ncnc(N)c23)cc1", "z-score": "-0.443 (inactive)"}
{"compound": "O=C(Nc1n[nH]c2cc(-c3ccc(F)cc3)ccc12)C1CC1", "z-score": "0.642 (inactive)"}
{"compound": "Fc1ccc(-c2nn3ncccc3c2-c2ccnc(Nc3ccc4c(c3)OCCO4)n2)cc1", "z-score": "-0.769 (inactive)"}
{"compound": "CCn1c(-c2nonc2N)nc2c(C#CC(C)(C)O)nc(OCCNC)cc21", "z-score": "-0.135 (inactive)"}
{"compound": "CCn1c(-c2nonc2N)nc2c(C#CCN)ncc(OCCCN)c21", "z-score": "3.14 (inactive)"}
{"compound": "Cc1ccc(C(=O)NC2CC2)cc1-c1ccc2[nH]ncc2c1", "z-score": "-0.645 (inactive)"}
{"compound": "COc1cc(N2CCN(C(C)C)CC2)ccc1Nc1nc(Nc2cccc(F)c2C(=O)O)c2cc[nH]c2n1", "z-score": "-0.341 (inactive)"}
{"compound": "COc1ccccc1Nc1ncc(-c2ccccc2)o1", "z-score": "5.36 (inactive)"}
{"compound": "COC(=O)Nc1nc2ccc(S(=O)(=O)c3ccc(NC(=O)Nc4cc(C(F)(F)F)ccc4F)cc3)cc2[nH]1", "z-score": "2.68 (inactive)"}
